pPAFAH FP inh: inhibitors of human plasma PAF acetylhydrolase (pPAFAH) | AID 463082 | inhibition, % at 3.39 µM | Q13093 | 330,000 tested, 1.5% active | recombinant pPAFAH, FP-rhodamine probe fluorescence polarization;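 active = inhibition above the mean inhibition across the screen plus 3 SD, cut at about 25% in these data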;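 also: inhibitors block binding of the rhodamine activity-based probe so polarization drops; 0% = enzyme with DMSO and 100% = wells lacking pPAFAH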
Target sequence (Q13093 whole entry, looked up): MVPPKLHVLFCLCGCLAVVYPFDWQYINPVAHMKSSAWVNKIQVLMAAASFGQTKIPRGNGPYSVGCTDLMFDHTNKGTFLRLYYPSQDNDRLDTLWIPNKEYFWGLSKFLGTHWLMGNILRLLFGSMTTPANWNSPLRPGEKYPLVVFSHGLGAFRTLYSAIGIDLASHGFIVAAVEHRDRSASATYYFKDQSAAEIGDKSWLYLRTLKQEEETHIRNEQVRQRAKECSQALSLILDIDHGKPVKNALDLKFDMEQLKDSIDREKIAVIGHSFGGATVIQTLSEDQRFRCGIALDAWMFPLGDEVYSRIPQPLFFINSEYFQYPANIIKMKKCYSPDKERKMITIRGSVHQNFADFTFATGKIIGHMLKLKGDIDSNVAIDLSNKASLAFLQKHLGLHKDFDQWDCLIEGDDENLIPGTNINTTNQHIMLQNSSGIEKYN
PKA-R1A activ: activates the PKA-R1A holoenzyme complex | P00514+P68181 | PKA-R1A dissociation, Cy5-IP20 fluorescence polarization; scaled: DMSO 0%, 113 µM cGMP 100% | activation, % at 11.4 µM | 340,000 tested, 0.083% active;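 active = percent activation above the mean of all tested compounds plus 3 SD, cut at about 19% in these data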;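 also: higher means more PKAc released from R1A so a rise in polarization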
PAFAH1B3 inh: inhibitors of human PAFAH1B3. 340,000 tested, 0.28% active. inhibition, % at 3.39 µM. recombinant PAFAH1B3, FP-rhodamine probe, fluorescence polarization;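 active = inhibition above the screen-wide average of all tested compounds plus 3 SD, cut at about 25% in these data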;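 also: 0% = enzyme with DMSO only and 100% = wells lacking PAFAH1B3 protein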
PAFAH2 FP inh: PAFAH2 (human) inhibition; Q99487; 340,000 tested, 0.99% active; AID 492956; recombinant PAFAH2, FP-rhodamine activity probe, fluorescence polarization; inhibition, % at 3.39 µM;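 active = inhibition above the mean over all tested compounds plus 3 SD, cut at about 30% in these data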;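 also: inhibitors block probe labeling of enzyme so polarization drops; 0% = enzyme with DMSO and 100% = wells lacking PAFAH2 protein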
PKA-R2B activ: activators of human PKA-R2B complex. PKA-R2B holoenzyme dissociation, Cy5-IP20 fluorescence polarization; R2B truncated from residue 108, S112A mutant; 0% DMSO only, 100% 113 µM cGMP. AID 504700. P22694+P31323. 340,000 tested, 0.079% active. activation, % at 11.4 µM;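 active = activation above a cutoff set at the mean over all compounds plus 3 SD, cut at about 18% in these data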;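 also: higher means more holoenzyme dissociation and a rise in polarization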
PAFAH1B2 FP inh: PAFAH1B2 (human) inhibition; 340,000 tested, 1.2% active; P68402; recombinant PAFAH1B2, FP-rhodamine activity probe, fluorescence polarization; inhibition, % at 3.39 µM;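 active = inhibition above the mean of all tested compounds plus 3 SD, cut at about 24% in these data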;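 also: 0% = enzyme with DMSO and 100% = wells lacking PAFAH1B2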
Target sequence (P68402 whole entry, looked up): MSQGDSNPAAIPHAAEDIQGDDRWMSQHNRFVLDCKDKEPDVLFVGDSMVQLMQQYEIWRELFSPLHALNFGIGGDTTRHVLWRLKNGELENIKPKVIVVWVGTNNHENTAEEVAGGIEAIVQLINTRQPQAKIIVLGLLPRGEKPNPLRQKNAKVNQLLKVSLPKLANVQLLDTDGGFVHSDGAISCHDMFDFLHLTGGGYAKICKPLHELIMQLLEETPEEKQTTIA
PAFAH2 confirm: confirmation of human PAFAH2 inhibitors | shares compounds with PAFAH2 FP inh | recombinant PAFAH2, FP-rhodamine activity probe, fluorescence polarization | inhibition, % at 3.39 µM | 2,300 tested, 65% active | AID 493030;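 active = mean inhibition over three repeats above a set limit taken from the earlier primary screen, cut at about 30% in these data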;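 also: inhibitor blocks binding of rhodamine activity probe so polarization falls; 0% = enzyme with DMSO and 100% = wells lacking PAFAH2 protein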
Numbers without * were called inactive; x = no result shown. Shown are actives, neighbours in structure and some others; about 2.6% of the full set was active somewhere.

SMILES | pPAFAH FP inh | PKA-R1A activ | PAFAH1B3 inh | PAFAH2 FP inh | PKA-R2B activ | PAFAH1B2 FP inh | PAFAH2 confirm
O=C(COC(=O)c1ccccc1O)NC12CC3CC(CC(C3)C1)C2 | 11 | -11 | 8 | 68* | -5 | 11 | 63*
Cc1ccc(S(=O)(=O)N2CCOCC2)cc1NC(=O)COC(=O)c1ccc2c(c1)OCO2 | 1 | -11 | -4 | 64* | 6 | -1 | 52*
COc1cccc(/C=C/C(=O)OCC(=O)Nc2ccc(Cl)c(S(=O)(=O)N(C)C)c2)c1OC | 7 | 0 | -3 | 82* | 2 | -3 | 73*
O=C(COC(=O)c1c(F)cccc1Cl)NC1CCCCC1 | x | -5 | 5 | 66* | 5 | 3 | 48*
CC(NC(=O)COC(=O)C1CC1C)c1cccc(Cl)c1 (configuration not stated) | 7 | 5 | 7 | 36* | -3 | 0 | 23
Cc1ccc(S(=O)(=O)NCCC(=O)Nc2cccc(S(=O)(=O)N3CCCC3)c2)cc1C | -1 | -5 | 1 | -2 | 5 | -3 | x
COc1cc(OC)c(N(C)C(=O)c2cc3c(s2)-c2ccccc2S(=O)(=O)C3)cc1Cl | -4 | -5 | 10 | 31* | 2 | 6 | 3
NC(=O)COC(=O)c1cccc(S(=O)(=O)N2CCN(c3ccccc3)CC2)c1 | 2 | -8 | 7 | 1 | -1 | 8 | x
COC(=O)c1ccc(NC(=O)C2CCN(C(=O)c3cc(OC)c(OC)c(OC)c3)CC2)cc1 | 1 | -13 | 4 | -4 | 2 | 3 | x
O=c1c(C(c2c(O)nc3n(c2=O)CCS3)c2cccc3ccccc23)c(O)nc2n1CCS2 | -5 | 11 | -3 | 37* | 1 | 3 | 26
O=C(NC1CCCCC1)c1ccc(-c2ccccc2)cc1 | 6 | -2 | -6 | -4 | -1 | 5 | x
Cc1cc(=O)[nH]c(SCC(=O)Nc2cc(S(=O)(=O)N3CCCC3)ccc2Cl)n1 | 4 | 8 | 2 | 6 | -6 | 3 | x
CCOc1ccccc1C(=O)OCC(=O)Nc1cc(S(=O)(=O)N2CCOCC2)ccc1C | 0 | -3 | -1 | 32* | -5 | 2 | 25
CC(C)c1ccc(S(=O)(=O)N2CCN(C(=O)[C@@H]3CCCN3C(=O)c3cccs3)CC2)cc1 | x | -2 | 5 | 3 | -9 | 6 | x
COc1ccc(C(C#N)=C2C=CC(=NO)C=C2)cc1 | -3 | -3 | 6 | 10 | -9 | 14 | x
CC(=O)c1c(C)[nH]c(C(=O)OCC(=O)Nc2cccc(S(=O)(=O)N3CCCC3)c2)c1C | -9 | -2 | -5 | 37* | -2 | -6 | 15
O=C(COC(=O)C1CC1)Nc1ccc(N=Nc2ccccc2)cc1 | 10 | -2 | 4 | 85* | 6 | 3 | 78*
Cc1cccc(NS(=O)(=O)c2ccc3[nH]c(=O)cc(C(=O)O)c3c2)c1 | 5 | -9 | 0 | 0 | -1 | 5 | x
Cc1nc(C)c(C(=O)OCC(=O)NCc2ccccc2)s1 | 3 | 0 | 11 | 32* | -1 | 1 | 20
COc1cc(C(=O)OCC(=O)NC2CCCCC2)cc2c1OCCO2 | 8 | -3 | 3 | 74* | -1 | 0 | 66*
O=C(COC(=O)c1ccco1)Nc1ccccc1 | 4 | -6 | 4 | 68* | -1 | -3 | 66*
Cc1sc2ncnc(SCC(=O)N3CCCC3=O)c2c1C | 0 | 1 | 7 | 81* | 5 | 9 | 83*
O=C(COC(=O)c1ccc2ccccc2n1)Nc1ccccc1Br | 24 | -2 | 0 | 0 | -5 | 0 | x
CCCCNC(=O)c1onc(CSc2ccccc2CC)c1C(=O)O | 12 | -1 | 9 | 58* | -9 | 24 | 44*
NC(=O)/C(N=Nc1ccccc1)=N/Nc1ccccc1 | 5 | 4 | -1 | 5 | 8 | 0 | x
SMILES | pPAFAH FP inh | PKA-R1A activ | PAFAH1B3 inh | PAFAH2 FP inh | PKA-R2B activ | PAFAH1B2 FP inh | PAFAH2 confirm
Cc1nc2oc3c(NCC4CCCO4)ncnc3c2c2c1COC(C)(C)C2 (configuration not stated) | 4 | 1 | 12 | 6 | -2 | 2 | x
O=C(C=Cc1ccco1)c1ccc([N+](=O)[O-])cc1 | x | -1 | 3 | 9 | 5 | 4 | x
CCCCn1c(N)c(N(CC(C)C)C(=O)C2CCN(S(=O)(=O)c3ccc(C)c(C)c3)CC2)c(=O)[nH]c1=O | -6 | 4 | 5 | -1 | -7 | 0 | x
CCCN1CCN(C(=O)c2ccc(S(=O)(=O)N(C)c3ccccc3OC)cc2)CC1 | x | -6 | x | x | -4 | x | x
Cc1cccc(N2CC34C=CC(O3)C(C(=O)O)C4C2=O)c1 (configuration not stated) | 0 | 8 | 1 | 1 | -6 | 1 | x
Cc1cccc(N=C2NC(=O)/C(=C/c3cccnc3)S2)c1C | 12 | -7 | 7 | 13 | -4 | 1 | x
Nc1nc(-c2ccco2)cs1 | 8 | 5 | 10 | -1 | -3 | 6 | x
CCOc1cc(C(=O)N2CCC(CC3CC(c4ccccc4)=NO3)(C(=O)NCc3ccc(OC)cc3)CC2)cc(OCC)c1OCC (configuration not stated) | 8 | -9 | -2 | 30* | -13 | 9 | -6
CCC(C)c1ccccc1NC(=O)COC(=O)C1=COCCO1 (configuration not stated) | 9 | 3 | 11 | 62* | 2 | 5 | 48*
O=S(=O)(NC1CCCCC1)c1cccs1 | 8 | -15 | 10 | 5 | -10 | 3 | x
CCOc1cc(C(=O)OCC(=O)Nc2ccc(Cl)cn2)ccc1OCC(=O)N1CCOCC1 | 22 | 1 | 3 | 83* | -5 | 2 | 71*
O=C(CN1C(=O)C2CC=CCC2C1=O)Nc1nnc(SCc2c(Cl)cccc2Cl)s1 (configuration not stated) | 12 | -9 | 0 | 78* | -10 | 9 | 74*
CCc1ccc(NC(=O)COC(=O)CCc2nc3cc(S(=O)(=O)N(CC)CC)ccc3n2C)cc1 | 6 | 11 | 7 | 63* | 2 | 6 | 75*
O=C(CSc1nnc(-c2ccccc2)n1-c1ccccc1)c1cccs1 | -4 | 1 | 13 | 43* | 0 | 16 | 29
O=c1oc(-c2ccccc2F)nc2c1cnn2-c1ccccc1 | 0 | 4 | 8 | 74* | -5 | 4 | 45*
COc1ccc(-n2nc(C)c3onc(C)c3c2=O)cc1 | 2 | x | x | x | x | x | x
CC1CCCC(NC(=O)COC(=O)COc2ccccc2Cl)C1C (configuration not stated) | 0 | -6 | 1 | 4 | -3 | -2 | x
O=C(c1cc(-c2ccc(Cl)cc2Cl)on1)N1CCOCC1 | 1 | -1 | -9 | 37* | 1 | -2 | 27
COc1ccc(Cl)cc1NC(=O)CSc1sc2c(O)cc(=O)[nH]c2c1C#N | 20 | 15 | 4 | -9 | -3 | 0 | x

Screening results from PubChem BioAssay.
